According to PubChem BioAssay:
Activity calls are given as the source filed them.

Tests used:
[1] = binders of probe aFSTL3 on microarray, primary screen, stem cell growth factor project, biochemical, small-molecule microarray, fluorescence 635/667 (AID 1064); conditions: higher = more signal;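 further: measures binding of the biotinylated anti-FSTL3 antibody to printed compounds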
[2] = binders from COS7 lysate, DM2A8 probe, primary screen, torsin A project, cell lysate, small-molecule microarray, fluorescence 635/667 (AID 1065); conditions: higher = more signal, COS7 lysate expressing mutant human TOR1A
[3] = binders of probe aFGF2 on microarray, primary screen, stem cell growth factor project, biochemical, small-molecule microarray, fluorescence 635/667 (AID 1067); conditions: higher = more signal;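 further: measures binding of biotinylated aFGF2 protein to printed compounds on slides; z-score merges feature fluorescence and signal-to-noise across triplicate slides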
[4] = binders of probe aFGF10 on microarray, primary screen, stem cell growth factor project, biochemical, small-molecule microarray, fluorescence 635/667 (AID 1071); conditions: higher = more signal;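 further: score merges 667 nm spot intensity and signal to noise from triplicate slides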
[5] = target: Neurogenic locus notch homolog protein 2 (Homo sapiens) (UniProt Q04721); test: Notch2 binders on small-molecule microarrays, primary screen, biochemical, small-molecule microarray, 635 nm fluorescence, stem cell growth factors (AID 1073); conditions: Notch2 binding, higher = more signal
Neurogenic locus notch homolog protein 2 (Homo sapiens), sequence (Q04721 whole entry, looked up, canonical isoform): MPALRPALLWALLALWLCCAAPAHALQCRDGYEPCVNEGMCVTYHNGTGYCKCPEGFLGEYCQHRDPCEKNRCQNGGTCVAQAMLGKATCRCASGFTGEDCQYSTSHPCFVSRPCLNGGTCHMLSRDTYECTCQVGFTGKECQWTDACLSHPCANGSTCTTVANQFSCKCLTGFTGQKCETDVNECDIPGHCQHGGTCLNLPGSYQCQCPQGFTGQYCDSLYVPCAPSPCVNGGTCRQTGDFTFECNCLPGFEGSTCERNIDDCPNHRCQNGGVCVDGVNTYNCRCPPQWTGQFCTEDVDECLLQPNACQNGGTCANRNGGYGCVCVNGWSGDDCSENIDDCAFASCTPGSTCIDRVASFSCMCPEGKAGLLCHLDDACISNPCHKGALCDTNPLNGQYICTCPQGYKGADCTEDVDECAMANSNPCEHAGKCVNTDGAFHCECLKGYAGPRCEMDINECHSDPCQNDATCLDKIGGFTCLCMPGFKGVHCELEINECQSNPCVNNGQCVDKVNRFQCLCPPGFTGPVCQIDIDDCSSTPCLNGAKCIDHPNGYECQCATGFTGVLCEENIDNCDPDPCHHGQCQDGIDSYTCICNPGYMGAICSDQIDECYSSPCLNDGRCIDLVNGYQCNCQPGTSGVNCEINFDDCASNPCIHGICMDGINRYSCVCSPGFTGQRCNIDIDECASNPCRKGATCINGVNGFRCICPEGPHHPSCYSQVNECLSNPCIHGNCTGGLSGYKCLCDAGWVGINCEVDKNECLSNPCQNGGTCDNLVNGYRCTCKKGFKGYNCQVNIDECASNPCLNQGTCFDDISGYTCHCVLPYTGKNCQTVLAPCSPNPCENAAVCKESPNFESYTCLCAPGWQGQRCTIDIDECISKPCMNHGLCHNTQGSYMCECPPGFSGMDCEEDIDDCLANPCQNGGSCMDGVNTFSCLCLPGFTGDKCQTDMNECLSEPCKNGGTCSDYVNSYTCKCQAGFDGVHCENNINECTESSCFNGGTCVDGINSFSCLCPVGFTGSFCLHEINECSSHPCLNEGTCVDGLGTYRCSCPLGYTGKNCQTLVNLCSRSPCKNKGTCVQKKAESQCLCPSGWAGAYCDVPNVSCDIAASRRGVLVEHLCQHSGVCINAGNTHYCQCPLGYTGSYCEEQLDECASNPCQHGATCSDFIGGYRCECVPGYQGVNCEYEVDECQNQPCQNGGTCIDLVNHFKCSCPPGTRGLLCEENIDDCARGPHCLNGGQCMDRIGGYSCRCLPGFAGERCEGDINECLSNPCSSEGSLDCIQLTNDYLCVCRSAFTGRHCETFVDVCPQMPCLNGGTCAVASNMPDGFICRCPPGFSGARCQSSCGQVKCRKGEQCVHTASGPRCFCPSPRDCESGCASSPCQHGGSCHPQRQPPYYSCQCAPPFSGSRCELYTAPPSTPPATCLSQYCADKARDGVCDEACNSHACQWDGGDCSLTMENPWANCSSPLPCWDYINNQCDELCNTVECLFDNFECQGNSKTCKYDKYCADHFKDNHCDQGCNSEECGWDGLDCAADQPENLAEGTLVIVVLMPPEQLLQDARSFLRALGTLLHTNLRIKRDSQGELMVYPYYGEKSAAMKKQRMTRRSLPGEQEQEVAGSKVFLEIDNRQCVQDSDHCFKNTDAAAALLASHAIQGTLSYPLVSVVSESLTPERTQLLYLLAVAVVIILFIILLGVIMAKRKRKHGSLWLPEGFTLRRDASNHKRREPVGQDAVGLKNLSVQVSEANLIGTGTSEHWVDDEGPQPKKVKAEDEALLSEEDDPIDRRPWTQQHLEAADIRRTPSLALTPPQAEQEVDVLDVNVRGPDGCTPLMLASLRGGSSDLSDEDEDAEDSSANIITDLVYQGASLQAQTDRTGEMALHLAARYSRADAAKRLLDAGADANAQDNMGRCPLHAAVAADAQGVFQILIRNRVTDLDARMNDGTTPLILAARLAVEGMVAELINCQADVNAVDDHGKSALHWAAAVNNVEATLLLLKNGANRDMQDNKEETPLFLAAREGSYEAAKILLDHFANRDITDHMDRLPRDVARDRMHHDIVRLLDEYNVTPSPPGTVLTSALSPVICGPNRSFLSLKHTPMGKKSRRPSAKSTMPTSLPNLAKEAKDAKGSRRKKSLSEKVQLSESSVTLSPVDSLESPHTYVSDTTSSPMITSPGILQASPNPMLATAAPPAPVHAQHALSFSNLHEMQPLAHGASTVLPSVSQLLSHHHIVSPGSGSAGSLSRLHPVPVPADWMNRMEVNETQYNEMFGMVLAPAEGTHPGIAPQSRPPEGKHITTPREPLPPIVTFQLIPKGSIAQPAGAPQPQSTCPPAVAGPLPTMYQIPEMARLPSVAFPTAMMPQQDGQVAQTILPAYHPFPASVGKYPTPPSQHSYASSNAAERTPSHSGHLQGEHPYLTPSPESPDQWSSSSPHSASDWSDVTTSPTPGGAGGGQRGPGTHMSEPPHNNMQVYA

[6] = target: Pro-neuregulin-1, membrane-bound isoform (Homo sapiens) (UniProt Q02297); test: NRG1 binders on small-molecule microarrays, primary screen, psychiatric disease protein project, biochemical, small-molecule microarray, fluorescence 635/667 (AID 1075); conditions: NRG1 binding, 635 nm fluorescence, higher = more signal;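 further: score combines 667 nm spot fluorescence with signal to noise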
Pro-neuregulin-1, membrane-bound isoform (Homo sapiens), sequence (Q02297 whole entry, looked up, the tested form may be a part, canonical isoform): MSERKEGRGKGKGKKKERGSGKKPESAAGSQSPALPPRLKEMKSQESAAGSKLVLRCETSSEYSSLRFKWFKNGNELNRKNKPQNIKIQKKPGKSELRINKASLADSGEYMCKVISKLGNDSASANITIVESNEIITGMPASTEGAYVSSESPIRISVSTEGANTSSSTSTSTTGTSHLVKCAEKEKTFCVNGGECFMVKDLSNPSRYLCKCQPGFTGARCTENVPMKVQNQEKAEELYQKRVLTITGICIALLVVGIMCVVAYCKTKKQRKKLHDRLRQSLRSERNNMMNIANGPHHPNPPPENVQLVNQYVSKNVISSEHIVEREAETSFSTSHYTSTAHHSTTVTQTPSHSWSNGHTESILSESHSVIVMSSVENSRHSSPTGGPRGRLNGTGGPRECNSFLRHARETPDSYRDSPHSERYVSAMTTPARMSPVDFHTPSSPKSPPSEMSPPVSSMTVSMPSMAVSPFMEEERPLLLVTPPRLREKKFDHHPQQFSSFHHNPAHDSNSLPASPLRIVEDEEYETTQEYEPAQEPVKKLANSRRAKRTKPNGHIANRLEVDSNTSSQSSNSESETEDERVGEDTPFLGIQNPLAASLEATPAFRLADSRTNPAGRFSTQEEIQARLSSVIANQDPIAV

[7] = system: Neuregulin-1 EGF-like domain; test: binders of neuregulin-1 EGF-like domain, primary screen, biochemical, small-molecule microarray, 635 nm fluorescence (AID 1081); conditions: small-molecule microarray binding, higher = more signal;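 further: binding of the protein to compounds printed on small-molecule microarray slides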
[8] = FRG1 promoter luciferase signal modulators, primary screen, FRG1 inhibition for FSHD, cell-based, C2C12 myotubes, firefly/Renilla luciferase, luminescence (AID 1084); conditions: higher = more signal, called active from +8 up or from −8 down
[9] = binders of probe aFST on microarray, primary screen, stem cell growth factor project, biochemical, small-molecule microarray, fluorescence 635/667 (AID 1086); conditions: higher = more signal;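 further: score merges 667 nm fluorescence with signal-to-noise of each printed compound spot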
[10] = binders of probe aHhip on microarray, primary screen, stem cell growth factor project, biochemical, small-molecule microarray, fluorescence 635/667 (AID 1087); conditions: higher = more signal;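 further: score merges spot fluorescence at 667nm with spot signal to noise ratio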

| SMILES | composite z-score [1] | composite z-score [2] | composite z-score [3] | composite z-score [4] | composite z-score [5] | composite z-score [6] | composite z-score [7] | z-score [8] | composite z-score [9] | composite z-score [10] |
| --- | --- | --- | --- | --- | --- | --- | --- | --- | --- | --- |
| CCOC(=O)C1=C[C@@H](c2ccccc2)N(S(=O)(=O)c2ccc(C)cc2)[C@H]1c1cccc(Cl)c1 | 0.266 | 1.81 | 0.085 | 0.885 | 1.58 | 1.34 | 0.991 | -2.98 (inactive) | 1.02 | -0.0919 |
| C=C(CCCC)C(=O)CC[C@@H](OC(=O)c1ccccc1-c1ccccc1C(=O)O)c1cccc(OCCO)c1 | -0.208 | 0.996 | -0.129 | 0.166 | -0.404 | 0.143 | 0.742 | 0.238 (inactive) | -0.499 | -0.249 |
| C=CC[C@]12N=C(c3ccc(OCCCO)cc3)O[C@H]1c1ccccc1N(C)C2=O | 1.21 | 0.541 | 0.0563 | 0.21 | 0.0523 | 1.3 | 1.22 | -1.14 (inactive) | 0.896 | 0.214 |
| CC=CC(O)C1C=CC2C(=O)N(c3ccccc3)C(=O)C2N1Nc1ccccc1 (stereo not given) | 0.393 | 0.274 | -0.0114 | 1.02 | 1.68 | 1.91 | 1.29 | 0.568 (inactive) | 1.14 | -0.0852 |
| C[C@@H](OCc1ccccc1)C1NC(=O)[C@@]23C(=O)N[C@@H](Cc4ccccc4)C2[C@H](C)[C@@]2(C)O[C@H]2C3/C=C/C/C=C\CNC(=O)CNC1=O (stereo not given in full) | -0.231 | 0.667 | -0.132 | 0.25 | -1.08 | -0.366 | -0.002 | -0.0275 (inactive) | -0.294 | -0.134 |
| CN1C2C=C(CCCO)C(C3C(=O)N(C(N)=O)C(=O)C32)C1c1cccs1 (stereo not given) | -0.153 | 0.104 | -0.116 | -1.63 | 0.127 | -0.317 | 0.165 | -0.194 (inactive) | 0.0118 | 0.303 |
| C=C(C(=O)CC[C@H](OC(=O)c1cccnc1)c1cccc(OCCO)c1)C(C)C | 0.483 | 0.401 | -0.157 | -0.195 | -1.26 | -0.593 | 0.484 | 0.243 (inactive) | -0.809 | 0.238 |
| CN1C(=O)C2C=CC(C(O)c3c(F)cccc3Cl)N(Nc3ccccc3)C2C1=O (stereo not given) | -0.196 | -0.198 | 0.171 | 0.334 | 1.55 | 1.84 | 1.1 | 0.433 (inactive) | 0.878 | -0.0346 |
| COCCCNC(=O)[C@@H]1c2ccccc2C(=O)N(Cc2ccccc2C(F)(F)F)[C@H]1c1ccc(CO)cc1 | 0.6 | 0.054 | -0.0284 | -0.445 | -0.356 | 0.068 | 1.16 | 0.421 (inactive) | 0.0584 | -0.0726 |
| CC=CC(O)C1C=CC2C(=O)N(c3ccccc3)C(=O)C2N1Nc1ccc([N+](=O)[O-])cc1 (stereo not given) | -0.241 | 0.0149 | -0.0534 | 0.407 | 0.998 | 1.69 | 0.981 | 0.515 (inactive) | 0.126 | -0.0003 |
| COC(=O)[C@@]1(Cc2ccccc2)[C@H]2c3cc(C(=O)N4CCCC4)n(Cc4ccsc4Br)c3C[C@H]2CN1C(=O)c1ccccc1 | 0.166 | -0.411 | 0.281 | 0.682 | 1.72 | 1.46 | 1.18 | -0.444 (inactive) | 1.51 | 0.155 |
| NC(=O)NCC#Cc1ccc2c(c1)[C@]1(C(=O)N2)[C@H](C(=O)Nc2nc3ccccc3s2)[C@H]2C(=O)O[C@H](c3ccccc3)[C@H](c3ccccc3)N2[C@@H]1c1ccc(O)cc1 | 0.187 | 0.544 | -0.0415 | 0.604 | 0.455 | 0.339 | -0.15 | 1.46 (inactive) | 0.623 | 0.142 |
| C[C@]1(C(=O)O)c2ccccc2C(=O)N(Cc2ccccc2)[C@H]1c1ccc(CO)cc1 | 1.63 | -0.646 | -0.116 | -1.03 | -1.24 | 0.869 | 0.521 | -0.319 (inactive) | -0.42 | -0.164 |
| CC1CC/C=C\[C@H]2OC34C=CCN(CCN5CCOCC5)C(=O)[C@H]3N(CCO)C(=O)[C@@H]4C2C(=O)O1 (stereo not given in full) | 0.507 | -0.342 | 0.013 | -0.105 | -0.807 | -0.917 | -0.376 | -0.322 (inactive) | -0.421 | -0.4 |
